Mac1 fbg enh: CD11b/CD18-fibrinogen binding enhancement; P05107+P11215; K562 CD11b/CD18 adhesion to fibrinogen, ATPlite luminescence; activation, % at 10 µM; 93,000 compounds, 0.07% hits;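 active = 10 µM primary screen giving 50% or more activity, confirmed by 40% or more on retest at that dose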
ERa SRC1 pot: ER-alpha (human) coactivator binding potentiation; 86,000 compounds, 1.3% hits; AID 639; coactivator binding (% of control), % at 25.6 µM; TR-FRET ERalpha-LBD/SRC-Cy5 coactivator binding, 2 h; 100 = basal binding, no effect; in the data active = activity above about 200%;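 note: binding measured in presence of low estradiol as agonist stimulus; 0% = peptide alone without receptor and 100% = receptor with peptide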
ERa SRC1 inh: blocks coactivator binding to human estrogen receptor alpha | P03372 | TR-FRET ER-alpha LBD / SRC-1 peptide, estradiol-bound | inhibition, % at 25.6 µM | 86,000 compounds, 1.7% hits; in the data active = inhibition above about 50%;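 note: 0% = receptor plus peptide control and 100% = peptide only without receptor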
Mac1 fbg inh: CD11b/CD18-fibrinogen binding inhibition. K562 CD11b/CD18 adhesion to fibrinogen, ATPlite luminescence; Mn2+ added to activate the integrin. inhibition, % at 10 µM. 93,000 compounds, 0.54% hits. AID 1497;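 active = primary inhibition of 50% or more at 10 µM, then 40% or more on retest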
ERb coact inh: ER-beta (human) coactivator binding inhibition. Q92731. TR-FRET ER-beta LBD / SRC1-Cy5 peptide binding; receptor agonist-loaded with 1 µM estradiol. inhibition, % at 25.6 µM. 86,000 compounds, 1.3% hits;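 active = compounds whose percent inhibition of the receptor-coactivator binding signal exceeds about 50% in the single-dose screen, limit read from the data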;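 note: 0% = receptor plus peptide wells without compound and 100% = peptide-only wells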
Target sequence (Q92731 whole entry, looked up, the tested form may be a part): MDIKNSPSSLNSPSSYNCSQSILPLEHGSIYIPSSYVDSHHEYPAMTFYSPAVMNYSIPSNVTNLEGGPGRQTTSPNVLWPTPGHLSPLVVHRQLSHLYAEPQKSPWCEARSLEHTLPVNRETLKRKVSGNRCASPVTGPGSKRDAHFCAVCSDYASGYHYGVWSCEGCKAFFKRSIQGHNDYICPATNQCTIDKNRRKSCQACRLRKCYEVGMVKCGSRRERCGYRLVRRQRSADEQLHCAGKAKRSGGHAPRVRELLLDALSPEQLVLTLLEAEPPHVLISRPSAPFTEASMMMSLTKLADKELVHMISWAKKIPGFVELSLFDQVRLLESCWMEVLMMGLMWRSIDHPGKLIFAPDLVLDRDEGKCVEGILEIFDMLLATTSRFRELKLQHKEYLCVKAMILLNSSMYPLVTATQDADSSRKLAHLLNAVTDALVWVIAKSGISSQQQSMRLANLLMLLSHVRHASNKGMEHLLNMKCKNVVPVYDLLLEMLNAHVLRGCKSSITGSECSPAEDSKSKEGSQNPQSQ
Active calls of the source: *; nt = not tested or not shown; [ ] = dose if it differs, or a comment. Hits are enriched below; roughly 3.1% of the tested compounds scored in any of these assays.

SMILES	Mac1 fbg enh	ERa SRC1 pot	ERa SRC1 inh	Mac1 fbg inh	ERb coact inh
O=C(c1ccc2c(c1)[nH]c(=S)n1c3ccccc3nc21)N1CCN(c2ncccn2)CC1	26.7	72.6	50.6*[fluorescence artefact?]	-5.9	-3.8
Cc1ccc(-n2nnnc2SCC(=O)Nc2ccc3c(c2)COC3=O)cc1C	70.8	149.6	72.9*	13.3	48.0
O=C(Cn1c(=O)oc2cc(S(=O)(=O)N3CCCC3)ccc21)Nc1ccc(C(F)(F)F)cc1	27.2	144.0	69.3*[fluorescence artefact?]	-7.0	2.9
Cc1ccc(C(=O)N/C(=C/C=C\c2ccccc2)C(=O)NCc2ccco2)cc1	1.9	nt	nt	20.8	nt
COC(=O)C1=C(NC(C)=O)CCS1	-5.0	nt	nt	2.7	nt
O=C(c1cc(-c2ccco2)on1)N1CCc2ccccc2C1	-0.1	91.0	58.4*	4.6	50.8*
CCN1CCc2nc(NC(=O)C(c3ccccc3)c3ccccc3)sc2C1	1.3	114.4	-15.6	-5.1	-12.9
COC(=O)c1ccc2c(c1)C(C)(C)C(/C=C/c1ccc(OC)c(OC)c1OC)=[N+]2C	-7.4	73.3	-14.4	107.4*	0.7
FC(F)(F)c1ccc(N2CCOCC2)c(NC2=NCCCCC2)c1	-3.2	98.1	-7.2	1.5	-5.9
S=c1[nH]nc(-c2cc3ccccc3o2)n1Cc1ccccc1	nt	87.8	-0.6	nt	-8.1
N#Cc1c(C(F)(F)F)cc(-c2ccc(Cl)cc2)[nH]c1=O	-11.2	nt	nt	104.1*	nt
N#Cc1c(-c2ccccc2)nc(-c2ccccc2)[nH]c1=O	-3.6	nt	nt	51.9*	nt
Cc1ccc(S(=O)(=O)N2CCCCC2)cc1C(=O)Nc1ccc2cn[nH]c2c1	-0.8	90.0	8.0	-1.4	5.4
Cc1ccc(C(=O)Oc2ccc(C(=O)COC(=O)C3CC(=O)N(Cc4ccco4)C3)cc2)cc1 (centres undefined)	nt	274.1*[fluorescence artefact?]	23.5	nt	6.8
O=C1NC(=S)SC1=C1CCCCCC1	-2.9	116.9	-1.9	59.0*	-8.3
CCOC(=O)c1cnn(-c2nc(SC)nc3sc4c(c23)CCC4)c1N	36.7	61.5	74.8*[fluorescence artefact?]	-7.0	60.2*
N/C(=N\c1nc2ccccc2o1)NC(=O)c1ccccc1NC(=O)c1ccccc1	-2.9	122.0	-2.0	54.8	82.2*
O=C(CSc1nnc2scc(-c3ccccc3)n12)c1ccc2c(c1)OCCO2	-4.5	436.9*[fluorescence artefact?]	-26.2	-11.4	3.1
COC(=O)c1c(NC(=O)c2ccco2)sc(C(=O)N(C)C)c1C	nt	111.0	-0.8	nt	6.0
COc1ccc2c(Cl)c(-c3nnc(SCC(=O)c4ccccc4)n3C)sc2c1	-1.7	240.9*	8.0	36.1	-13.7
CCOC(=O)c1sc(NC(=O)c2ccc(S(=O)(=O)N3CCOCC3)cc2)nc1-c1ccccc1	5.7	nt	nt	50.3	nt
N#Cc1cc2c(nc1SCc1ccccc1)CCC2	nt	283.4*[fluorescence artefact?]	55.3*[fluorescence artefact?]	nt	59.4*[fluorescence artefact?]
O=C1CN(C(=O)c2ccccc2F)c2ccccc2N1	-3.4	157.3	-7.4	-1.4	0.1
c1ccc(CNc2nc3ccccc3n3cnnc23)cc1	-4.1	238.0*[fluorescence artefact?]	4.5	1.6	6.5
CCOC(=O)Cc1csc(NC(=O)CSc2nnc(Cc3csc(N)n3)n2C)n1	-3.2	103.6	-6.3	12.6	-8.9
SMILES	Mac1 fbg enh	ERa SRC1 pot	ERa SRC1 inh	Mac1 fbg inh	ERb coact inh
Cc1ccc(NC(=O)CSc2nnnn2-c2ccc3c(c2)OCO3)cc1C	nt	330.2*	56.1*[fluorescence artefact?]	nt	37.9
O=C(c1cc(-c2ccco2)on1)N1CCCc2ccccc21	-1.2	95.1	65.9*	3.7	52.0*
O=C1CCCC2=C1C(c1ccco1)Nc1ccc3ccccc3c12 (centres undefined)	26.9	4.0	89.5*[fluorescence artefact?]	4.1	89.4*[fluorescence artefact?]
CCOC(=O)N1CCN(c2ccc(O)cc2)CC1	-3.2	nt	nt	54.4*	nt
CN(C)c1ccc(NC(=O)N2CCOCC2)cc1	nt	23.5	43.3	nt	63.9*[fluorescence artefact?]
CCCC(=Nc1ccc(N)cc1)C1=C(O)C(C(=O)OC)C(C)(C)CC1=O (centres undefined)	-2.8	97.3	-2.5	-3.5	65.5*[fluorescence artefact?]
CCC(=C(c1ccc(OC)cc1)c1ccc(OC)cc1)c1cn(CC(O)CN2CCN(C)CC2)c2ccccc12 (centres undefined)	8.5	25.9	70.3*[fluorescence artefact?]	18.9	36.1
CS(=O)(=O)N(CC(=O)N1CCN(c2ccccc2)CC1)c1ccccc1Cl	nt	116.6	-0.6	nt	0.5
COc1cc(-c2noc(-c3cccc(Cl)c3)n2)cc(OC)c1OC	21.2	233.0*	4.8	nt	15.8
CC(=O)c1cccc(S(=O)(=O)N2CCN(c3nc4cc(C)cc(C)c4cc3C#N)CC2)c1	0.0	182.6	39.5	6.1	58.5*[fluorescence artefact?]

Screens from PubChem BioAssay.
